High-throughput results (PubChem)
MBD2 inh = MBD2-methylated oligo binding inhibition. Q9UBB5. TR-FRET, MBD2 binding to methylated oligonucleotide. inhibition, % at 4.4 µM. actives 0.31% (n = 370,000). AID 686964; in the data active = inhibition above about 13%
Target sequence (Q9UBB5 whole entry, looked up): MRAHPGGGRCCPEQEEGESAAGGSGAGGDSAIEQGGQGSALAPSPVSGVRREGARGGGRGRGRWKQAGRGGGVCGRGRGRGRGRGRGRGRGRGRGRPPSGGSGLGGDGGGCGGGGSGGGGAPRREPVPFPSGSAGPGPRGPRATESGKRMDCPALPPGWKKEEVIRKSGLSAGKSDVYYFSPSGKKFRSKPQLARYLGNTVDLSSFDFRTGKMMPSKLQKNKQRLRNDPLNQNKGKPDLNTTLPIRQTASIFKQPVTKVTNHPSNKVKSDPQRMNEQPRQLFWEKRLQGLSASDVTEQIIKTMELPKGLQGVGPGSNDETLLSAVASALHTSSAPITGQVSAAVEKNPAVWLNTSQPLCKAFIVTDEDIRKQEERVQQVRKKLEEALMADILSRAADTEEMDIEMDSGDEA
PLC-gamma1 inh = inhibitors of human phospholipase C gamma1. P19174. purified PLC-gamma1, fluorogenic substrate, fluorescence. inhibition, % at 12.2 µM. actives 0.84% (n = 370,000); in the data active = inhibition above about 9.5%
LEDGF integ inh = blocks HIV-1 LEDGF/p75-dependent DNA integration. TR-FRET IN-LEDGF/p75 DNA integration, Eu/Cy5. inhibition, % at 3.7 µM. actives 0.64% (n = 370,000). AID 743269;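 active = inhibition above the screen-wide mean plus 3 SD, cut at about 13% in these data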;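 note: signal is the Cy5 over europium emission ratio at 671 and 618 nm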
UHRF1 binding = human UHRF1 methylated DNA binding inhibitors. Q96T88. UHRF1 binding to methylated oligo, TR-FRET. inhibition, % at 4.4 µM. actives 0.75% (n = 370,000). AID 687016; in the data active = inhibition above about 21%;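 note: UHRF1 SRA domain binding a hemimethylated CpG hairpin DNA probe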
PLCb3 inh = PLC-beta3 (human) inhibition, primary screen; Q01970; AID 720704; Purified PLC-beta3, fluorogenic substrate, fluorescence; actives 0.18% (n = 370,000); inhibition, % at 12.2 µM; in the data active = inhibition above about 11%
IN multimer act = counter-screen for LEDGF/p75 integration inhibitors: HIV-1 integrase multimerization activators. activation, % at 7.7 µM. TR-FRET HIV-1 integrase multimerization, biochemical. shares compounds with LEDGF integ inh. actives 17% (n = 2,000); in the data active = activation above about 8.9%
TR-FRET interf = optically interferes with TR-FRET readout in LEDGF counter-screen; shares compounds with LEDGF integ inh; inhibition, % at 7.7 µM; 2,000 tested, under 10 active; TR-FRET optical interference counterscreen, HIV-1 IN multimerization;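 active = inhibition above the mean over all tested compounds plus 3 SD, which no compound reached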
LEDGF integ conf = confirmation of HIV-1 LEDGF/p75-dependent integration inhibitors; shares compounds with LEDGF integ inh; TR-FRET LEDGF/p75-dependent HIV-1 integration, biochemical; inhibition, % at 3.7 µM; actives 36% (n = 2,000); in the data active = inhibition above about 14%
Of the large screens only hits and unclear results are named; the others gave an inactive call (follow-up assays come after a bar, where shown). Rows were chosen to be rich in hits. Some 2.3% of all compounds tested hit in one or more screens of this group.

O=[N+]([O-])c1ccccc1/C=C/C=Nn1c(-c2ccc(F)cc2)n[nH]c1=S	none
CCn1c(SCc2c(F)cccc2F)nc2sc3c(c2c1=O)CCCC3	none
CC1(C(=O)Nc2ccc3nc[nH]c3c2)CCN1C(=O)C1(c2ccccc2)CCCC1 (centres undefined)	LEDGF integ inh 25 | IN multimer act inactive | TR-FRET interf inactive | LEDGF integ conf inactive
Cc1ccc(N2C(=O)CCC2(C(N)=O)c2ccccc2)cc1 (centres undefined)	none
C=CCNC(=O)CN(C(=O)c1csc2ccc(Cl)cc12)c1cccc(Br)c1	none
O=C(N/N=C/C=C/c1ccco1)c1cnccn1	LEDGF integ inh 26 | IN multimer act inactive | TR-FRET interf inactive | LEDGF integ conf 20
CC(CNc1ccccc1O)C(=O)O (centres undefined)	LEDGF integ inh 23 | IN multimer act 11 | TR-FRET interf inactive | LEDGF integ conf inactive
O=C(Cc1cccs1)N/N=C/C=C/c1ccco1	LEDGF integ inh 17 | IN multimer act inactive | TR-FRET interf inactive | LEDGF integ conf 31
COCCCNC(=O)/C(C#N)=C/c1ccc(OCC(=O)O)c(OC)c1	LEDGF integ inh 17, UHRF1 binding 34 | IN multimer act 23 | TR-FRET interf inactive | LEDGF integ conf 36
Nc1ccc(N(CCO)CCO)cc1	LEDGF integ inh 24 | IN multimer act 12 | TR-FRET interf inactive | LEDGF integ conf 28
COc1cc(C2OCC3C(c4ccc(OC5OC(CO)C(O)C(O)C5O)c(OC)c4)OCC23)ccc1O (centres undefined)	LEDGF integ inh 32 | IN multimer act 34 | TR-FRET interf inactive | LEDGF integ conf 15
CC(C)(C)NC(=O)C(c1cccnc1)N(C(=O)c1cnc[nH]1)c1ccc(C(C)(C)C)cc1 (centres undefined)	none
O=C(c1cc(Cl)cc(Cl)c1)N1CC[C@H]2[C@H](CCCN2Cc2ccccc2)C1	none
O=C(O)c1cc(-c2ccc(/C=C3\NC(=O)N(c4ccc(Cl)cc4)C3=O)o2)ccc1Cl	LEDGF integ inh 15, UHRF1 binding 62 | IN multimer act inactive | TR-FRET interf inactive | LEDGF integ conf 27
C=C(C)CSc1nc2sc3c(c2c(=O)n1-c1ccccc1)CCN(C)C3	none
COC(=O)C1CN(Cc2ccc(OC)cc2)CCS(=O)(=O)N1Cc1cn(Cc2ccccc2)nn1 (centres undefined)	none
Nc1scc2c(C(=O)N/N=C/c3ccc(Cl)cc3)nn(-c3ccccc3)c(=O)c12	LEDGF integ inh 13 | IN multimer act inactive | TR-FRET interf inactive | LEDGF integ conf inactive
COc1ccc(NC(=O)CSc2nnc(-c3ccccn3)n2Cc2ccco2)cc1OC	none
Oc1ccc(Cl)cc1CNc1cccc2cccnc12	LEDGF integ inh 37 | IN multimer act inactive | TR-FRET interf inactive | LEDGF integ conf inactive
NC(=O)COC(=O)c1cccc(S(=O)(=O)N2CCCCC2)c1	none
Brc1ccc(-c2nc(-c3ccccc3)no2)o1	none
COC(=O)[C@]12C[C@H](CC(=O)NCC3CCCCC3)C(=O)N(Cc3ccco3)C1=C[C@H](COCc1ccccc1)O[C@@H]2C	none
O=C(c1ccncc1)N1CC[C@H]2[C@H](CCCN2Cc2cc(F)cc(F)c2)C1	none
Cc1csc(SCC(=O)c2cc(C)n(Cc3cccs3)c2C)n1	none
Cc1ccc2nsnc2c1NC(=O)c1sc2ccccc2c1Cl	LEDGF integ inh 25 | IN multimer act inactive | TR-FRET interf inactive | LEDGF integ conf inactive
C=CCNC(=S)Nc1nc2c(cc1C(=O)OCC)COC(C)(C)C2	none
Oc1ccc(Br)cc1CNc1cccc2cccnc12	LEDGF integ inh 14 | IN multimer act inactive | TR-FRET interf inactive | LEDGF integ conf inactive
Cc1ccc2nc3c(cc(S(=O)(=O)c4ccccc4)c(=N)n3Cc3ccco3)c(=O)n2c1	LEDGF integ inh 18 | IN multimer act inactive | TR-FRET interf inactive | LEDGF integ conf inactive
COc1ccc(S(=O)(=O)N2CCC(c3nc4ccccc4o3)CC2)c(OC)c1	none
COc1ccc(NS(=O)(=O)c2cc(NC(=O)c3ccc(=O)[nH]c3)ccc2N2CCOCC2)cc1	none
O=[N+]([O-])c1cccc(/C=C/c2ccncc2)c1	LEDGF integ inh 19 | IN multimer act inactive | TR-FRET interf inactive | LEDGF integ conf inactive
COc1ccc(N(CC(=O)Nc2cccc(OC)c2)S(=O)(=O)c2c(C)nn(C)c2C)cc1	none
Cc1ccccc1-n1c(=O)cc(N2CCN(Cc3ccccc3)CC2)[nH]c1=O	LEDGF integ inh 18 | IN multimer act inactive | TR-FRET interf inactive | LEDGF integ conf inactive
CCOc1ccc(N(CC(=O)NC2CCCC2)S(=O)(=O)c2c(C)[nH]c(=O)[nH]c2=O)cc1	LEDGF integ inh 51 | IN multimer act inactive | TR-FRET interf inactive | LEDGF integ conf inactive
CCCCc1ccc(-c2noc(CCC(=O)NCC)n2)cc1	none
Nn1c(SCC(=O)Nc2nccs2)nnc1-c1cc(-c2ccc(Cl)cc2)n[nH]1	none
O=C(NCc1ccco1)c1cc2ccc(O)cc2oc1=O	LEDGF integ inh 30 | IN multimer act 20 | TR-FRET interf inactive | LEDGF integ conf 19
C=CCn1c(SCc2cc(=O)n3ccsc3n2)nnc1C1CCCCC1	LEDGF integ inh 15 | IN multimer act inactive | TR-FRET interf inactive | LEDGF integ conf inactive
COc1cc(OC)c(C(=O)O/N=C(\N)c2cccc(C)c2)cc1OC	LEDGF integ inh 17 | IN multimer act inactive | TR-FRET interf inactive | LEDGF integ conf inactive
C(=Nc1ccc(N2CCOCC2)cc1)c1c[nH]c2ccccc12	LEDGF integ inh 23 | IN multimer act inactive | TR-FRET interf inactive | LEDGF integ conf inactive
COc1cc(CCC(O)CC(=O)CCc2ccccc2)ccc1O (centres undefined)	LEDGF integ inh 23 | IN multimer act inactive | TR-FRET interf inactive | LEDGF integ conf inactive
CC(=O)Nc1ccc(S(=O)(=O)/N=C2/NC(=O)/C(=C\c3ccco3)S2)cc1	LEDGF integ inh 23, UHRF1 binding 31 | IN multimer act inactive | TR-FRET interf inactive | LEDGF integ conf inactive
O=C(Cc1ccc([N+](=O)[O-])cc1)N/N=C/c1cccnc1	none
COC1=CC(=O)c2nc(Cl)ccc2C1=O	PLC-gamma1 inh 10, LEDGF integ inh 32 | IN multimer act inactive | TR-FRET interf inactive | LEDGF integ conf 58
COC(=O)C1=C(C)N(C)C(=NCc2ccccc2C(F)(F)F)NC1CCc1ccccc1 (centres undefined)	none
COc1ccc(CN2CCNC(=O)C2CC(=O)N(C)CC2CCOCC2)cc1OC (centres undefined)	none
O=C(COCc1ccccc1)N1CC[C@H]2[C@H](CCCN2Cc2ccccc2)C1	none
